According to PubChem BioAssay (Tox21):
Values joined by “and” are separate entries in the source; they are usually repeats but may differ in a detail not shown here. Equal entries are not always repeated. Results filed as inconclusive are left out. Entries that show only a call come without a potency. A structure can be active in one record and inactive in another. Active and inactive are the calls of the source. The call rests on the fitted dose curve; in most records, active means well fitted cell-killing curve with a large enough effect in the repeat runs; inconclusive means weak or mixed curves; inactive means flat fitted curve, though single readings scatter.

assay: qHTS RealTime-Glo MT Cell Viability Assay in HepG2 cells - 16 hour (AID 1224885); details: RealTime-Glo luminescence; series mostly up to 76.8 µM; activity change, negative = cytotoxic: at the top concentration; further: nearly all actives have a fitted effect of over 50% in size
Text: U.S. Tox21 Program National Center for Advancing Translational Sciences [NCATS] NIH Chemical Genomics Center [NCGC] U.S. Environmental Protection Agency [EPA] National Institutes of Environmental Health Sciences [NIEHS] National Toxicology Program [NTP] U.S. Food and Drug Administration [FDA] Tox21 Assay Overview: Measure of cell viability is critical in the cell-base assay. Analysis of cell viability is necessary for the characterization of cell responses to cytotoxic drugs and environmental stress. A RealTime-Glo MT Cell Viability Assay to monitor cell viability in real time of continues cell culture during 40 hours of compound treatment was used to screen Tox21 10K library compounds in HepG2 cells. The RealTime-Glo MT Cell Viability Assay is a nonlytic, homogeneous, bioluminescent method to measure cell viability in real time using a simple, plate-based method. The assay involves adding NanoLuc luciferase and a cell-permeant prosubstrate to cells in culture. Viable cells reduce the proprietary prosubstrate to generate a substrate for NanoLuc luciferase. This substrate diffuses from cells into the surrounding culture medium, where it is rapidly used by the NanoLuc Enzyme to produce a luminescent signal. The signal correlates with the number of viable cells, making the assay well suited for cytotoxicity studies.
Tox21 Assay Protocol Summary: The mixture of HepG2 cell suspension and reagents were dispensed at 600cells/6 ul/well in 1536-well tissue culture treated black solid bottom plates using a Multidrop dispenser. After the assay plates were incubated at a 37 C/5% CO2 incubator for 5 hours, 23 nL of compounds dissolved in DMSO, positive and negative controls was transferred to the assay plate by a pintool work station. The plates were incubated at 37 C for 40 hours. The luminescence intensity were measured at 0h, 8h, 16h, 24h, 32h and 40h time points using ViewLux plate reader during compound treatment.
Potency means the concentration at half of the fitted maximal effect.

| SMILES | Potency | activity change, negative = cytotoxic |
| --- | --- | --- |
| c1ccc2c(c1)Nc1ccccc1S2 | inactive |  |
| CC(C)Nc1ccc(Nc2ccccc2)cc1 | 54.7 µM (active) and 49 µM (active) |  |
| CNC(=O)CSP(=S)(OC)OC | inactive |  |
| CC(C)(c1ccc(OCC2CO2)cc1)c1ccc(OCC2CO2)cc1 (stereo not given) | inactive |  |
| N#CCCCCC#N | inactive |  |
| O=C(O)CF | inactive |  |
| C[N+](C)(C)CC(=O)[O-] | inactive |  |
| c1ccc(C2CO2)cc1 (stereo not given) | inactive |  |
| COc1ccc(O)c(C(C)(C)C)c1 | inactive |  |
| CCNCC | inactive |  |
| OC(c1ccc(Cl)cc1)(c1cncnc1)c1ccccc1Cl (stereo not given) | 39.6 µM (active) |  |
| CCOP(=O)(O)OCC (tested in a mixture with another compound) | inactive and 48.6 µM (active) |  |
| CC1CC(=O)O1 (stereo not given) | inactive |  |
| CC1=C(C(=O)Nc2ccccc2)SCCO1 | inactive |  |
| N#Cc1cccnc1 | inactive |  |
| C=CC(=O)OCC(CC)(COC(=O)C=C)COC(=O)C=C | 25.2 µM (active) and 13.8 µM (active) |  |
| CC(C)=CC1C(C(=O)OCN2C(=O)C3=C(CCCC3)C2=O)C1(C)C (stereo not given) | inactive |  |
| CC(O)CN(CC(C)O)CC(C)O (stereo not given) | inactive |  |
| CN(C)c1nc(=O)n(C2CCCCC2)c(=O)n1C | inactive |  |
| O=NN(c1ccccc1)c1ccccc1 | inactive |  |

| SMILES | Potency | activity change, negative = cytotoxic |
| --- | --- | --- |
| CNC(=O)Oc1cccc2c1OC(C)(C)C2 | inactive |  |
| CC(C)(C#N)N=NC(C)(C)C#N | inactive |  |
| CC(C)(c1ccccc1)c1ccc(O)cc1 |  | -19.3% (inactive) |
| O=[N+]([O-])/N=C1\NCCN1Cc1ccc(Cl)nc1 | inactive |  |
| Clc1ccccc1-c1nnc(-c2ccccc2Cl)nn1 | inactive |  |
| Clc1cccc(Cl)c1 | inactive |  |
| ClC(Cl)(Cl)Br | inactive |  |
| CN(C)P(=O)(N(C)C)N(C)C | inactive |  |
| Cc1ccc(N=CN(C)C=Nc2ccc(C)cc2C)c(C)c1 | inactive |  |
| O=S(=O)(O)C(F)(F)C(F)(F)C(F)(F)C(F)(F)C(F)(F)C(F)(F)C(F)(F)C(F)(F)F | inactive |  |
| CN(C)c1ccccc1 | inactive |  |
| CCCCCCCCCC(CC)c1ccc(S(=O)(=O)O)cc1 (stereo not given) | inactive |  |
| [Cl-].[Cl-].[Cl-].[Fe+3] | inactive |  |
| CC(C)COC(=O)c1ccccc1C(=O)OCC(C)C | inactive |  |
| O=C(O)c1nn(Cc2ccc(Cl)cc2Cl)c2ccccc12 | inactive |  |
| O=C1CCCO1 | inactive |  |
| CCOP(=O)(OCC)OCC | inactive |  |
| CCCCCCCCCc1ccc(O)cc1 | inactive |  |
| CNC(=S)S | inactive |  |
| CC(C)(O)C#N | inactive |  |
